Laboratory results taken from the supplement of paper PMC8728848.
About 410 targets per protein were measured; listed, in parts, are those with the strongest signals and a random draw of the rest.

Key:
Experiment in all cases: glycan array binding signal (z-score within array); higher = stronger binding
Conditions in all cases: glycan notation: IUPAC condensed, linker removed
Fuc(a1-2)Gal(b1-4)Glc = target: Fuc(a1-2)Gal(b1-4)Glc
Summary of the method: (§1)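 Glycan array binding is given as a within-array Z-score, which can be read as non-binding when negative. The arrays, 3228 of them, came from the Consortium for Functional Glycomics database and were retained only where the protein sequence was available. Z-scores were averaged across arrays of the same protein sequence at different concentrations or buffers and across linkers.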

[1] = target: Fuc(a1-2)Gal(b1-4)GlcNAc(b1-2)[Fuc(a1-2)Gal(b1-4)GlcNAc(b1-4)]Man(a1-3)[Fuc(a1-2)Gal(b1-4)GlcNAc(b1-2)Man(a1-6)]Man(b1-4)GlcNAc(b1-4)GlcNAc
Summary of the method: as §1

[2] = target: Fuc(a1-2)Gal(b1-4)GlcNAc(b1-6)GalNAc
Summary of the method: as §1

[3] = target: Fuc(a1-2)Gal(b1-4)[Fuc(a1-3)]GlcNAc(b1-2)[Fuc(a1-2)Gal(b1-4)[Fuc(a1-3)]GlcNAc(b1-4)]Man(a1-3)[Fuc(a1-2)Gal(b1-4)[Fuc(a1-3)]GlcNAc(b1-2)Man(a1-6)]Man(b1-4)GlcNAc(b1-4)GlcNAc
Summary of the method: as §1

[4] = target: Fuc(a1-2)[Gal(a1-3)]Gal(b1-4)GlcNAc
Summary of the method: as §1

[5] = target: Fuc(a1-2)[Gal(a1-3)]Gal(b1-4)GlcNAc(b1-2)Man
Summary of the method: as §1

[6] = target: Fuc(a1-2)[GalNAc(a1-3)]Gal(b1-3)GlcNAc
Summary of the method: as §1

[7] = target: Fuc(a1-2)[GalNAc(a1-3)]Gal(b1-4)GlcNAc(b1-2)Man(a1-3)[Fuc(a1-2)[GalNAc(a1-3)]Gal(b1-4)GlcNAc(b1-2)Man(a1-6)]Man(b1-4)GlcNAc(b1-4)[Fuc(a1-6)]GlcNAc
Summary of the method: as §1

[8] = target: Gal(a1-3)Gal(b1-3)GlcNAc(b1-6)GalNAc
Summary of the method: as §1

[9] = target: Gal(a1-3)Gal(b1-4)GlcNAc(b1-3)GalNAc
Summary of the method: as §1

[10] = target: Gal(b1-3)GlcNAc(b1-2)[Gal(b1-3)GlcNAc(b1-6)]Man(a1-6)[Gal(b1-3)GlcNAc(b1-2)Man(a1-3)]Man(b1-4)GlcNAc(b1-4)GlcNAc
Summary of the method: as §1

[11] = target: Gal(b1-3)[Fuc(a1-4)]GlcNAc(b1-6)GalNAc
Summary of the method: as §1

Gal(b1-4)Glc6S = target: Gal(b1-4)Glc6S
Summary of the method: as §1

[12] = target: Gal(b1-4)GlcNAc(b1-3)Gal(b1-3)GalNAc
Summary of the method: as §1

[13] = target: Gal(b1-4)GlcNAc(b1-3)Gal(b1-4)GlcNAc(b1-2)Man(a1-3)[Gal(b1-4)GlcNAc(b1-3)Gal(b1-4)GlcNAc(b1-2)Man(a1-6)]Man(b1-4)GlcNAc(b1-4)[Fuc(a1-6)]GlcNAc
Summary of the method: as §1

[14] = target: Gal(b1-4)GlcNAc(b1-3)Gal(b1-4)GlcNAc(b1-3)Gal(b1-4)GlcNAc(b1-3)Gal(b1-4)GlcNAc(b1-2)Man(a1-3)[Gal(b1-4)GlcNAc(b1-3)Gal(b1-4)GlcNAc(b1-3)Gal(b1-4)GlcNAc(b1-3)Gal(b1-4)GlcNAc(b1-2)Man(a1-6)]Man(b1-4)GlcNAc(b1-4)[Fuc(a1-6)]GlcNAc
Summary of the method: as §1

[15] = target: Gal(b1-4)GlcNAc(b1-6)[Gal(b1-4)GlcNAc(b1-3)]GalNAc
Summary of the method: as §1

Gal3S(b1-4)Glc6S = target: Gal3S(b1-4)Glc6S
Summary of the method: as §1

Gal3S(b1-4)GlcNAc = target: Gal3S(b1-4)GlcNAc
Summary of the method: as §1

GalNAc(b1-4)Gal(b1-4)Glc = target: GalNAc(b1-4)Gal(b1-4)Glc
Summary of the method: as §1

[16] = target: GalNAc(b1-4)GlcNAc(b1-2)Man(a1-3)[GalNAc(b1-4)GlcNAc(b1-2)Man(a1-6)]Man(b1-4)GlcNAc(b1-4)GlcNAc
Summary of the method: as §1

[17] = target: GlcNAc(a1-6)Gal(b1-4)GlcNAc
Summary of the method: as §1

[18] = target: GlcNAc(b1-3)Gal(b1-4)GlcNAc(b1-3)Gal(b1-4)GlcNAc(b1-2)Man(a1-3)[GlcNAc(b1-3)Gal(b1-4)GlcNAc(b1-3)Gal(b1-4)GlcNAc(b1-2)Man(a1-6)]Man(b1-4)GlcNAc(b1-4)[Fuc(a1-6)]GlcNAc
Summary of the method: as §1

[19] = target: GlcNAc(b1-3)Gal(b1-4)GlcNAc(b1-3)Gal(b1-4)GlcNAc(b1-3)Gal(b1-4)GlcNAc(b1-2)Man(a1-3)[GlcNAc(b1-3)Gal(b1-4)GlcNAc(b1-3)Gal(b1-4)GlcNAc(b1-3)Gal(b1-4)GlcNAc(b1-2)Man(a1-6)]Man(b1-4)GlcNAc(b1-4)[Fuc(a1-6)]GlcNAc
Summary of the method: as §1

[20] = target: Man(a1-2)Man(a1-2)Man(a1-6)[Man(a1-3)]Man
Summary of the method: as §1

[21] = target: Man(a1-3)[Man(a1-6)]Man(b1-4)GlcNAc(b1-4)[Fuc(a1-6)]GlcNAc
Summary of the method: as §1

[22] = target: Neu5Ac(a2-3)Gal(b1-3)GlcNAc(b1-3)GalNAc
Summary of the method: as §1

[23] = target: Neu5Ac(a2-3)Gal(b1-4)GlcNAc(b1-2)[Neu5Ac(a2-3)Gal(b1-4)GlcNAc(b1-6)]Man(a1-6)[Neu5Ac(a2-3)Gal(b1-4)GlcNAc(b1-2)Man(a1-3)][GlcNAc(b1-4)]Man(b1-4)GlcNAc(b1-4)GlcNAc
Summary of the method: as §1

[24] = target: Neu5Ac(a2-3)Gal(b1-4)GlcNAc(b1-3)Gal
Summary of the method: as §1

[25] = target: Neu5Ac(a2-3)Gal(b1-4)GlcNAc(b1-3)Gal(b1-4)GlcNAc(b1-3)GalNAc
Summary of the method: as §1

[26] = target: Neu5Ac(a2-3)Gal(b1-4)GlcNAc(b1-3)Gal(b1-4)[Fuc(a1-3)]GlcNAc
Summary of the method: as §1

[27] = target: Neu5Ac(a2-3)Gal(b1-4)GlcNAc(b1-6)[Neu5Ac(a2-3)Gal(b1-3)]GalNAc
Summary of the method: as §1

[28] = target: Neu5Ac(a2-3)Gal(b1-4)[Fuc(a1-3)]GlcNAc(b1-3)Gal(b1-4)GlcNAc
Summary of the method: as §1

[29] = target: Neu5Ac(a2-3)Gal(b1-4)[Fuc(a1-3)]GlcNAc(b1-3)GalNAc
Summary of the method: as §1

[30] = target: Neu5Ac(a2-3)Gal(b1-4)[Fuc(a1-3)]GlcNAc(b1-6)[Neu5Ac(a2-3)Gal(b1-3)]GalNAc
Summary of the method: as §1

[31] = target: Neu5Ac(a2-6)Gal(b1-4)GlcNAc(b1-2)Man(a1-3)[Man(a1-6)]Man(b1-4)GlcNAc(b1-4)GlcNAc
Summary of the method: as §1

[32] = target: Neu5Ac(a2-6)Gal(b1-4)GlcNAc(b1-2)Man(a1-3)[Neu5Ac(a2-6)Gal(b1-4)GlcNAc(b1-2)Man(a1-6)]Man(b1-4)GlcNAc(b1-4)GlcNAc
Summary of the method: as §1

[33] = target: Neu5Ac(a2-6)Gal(b1-4)GlcNAc(b1-2)Man(a1-3)[Neu5Ac(a2-6)Gal(b1-4)GlcNAc(b1-2)Man(a1-6)]Man(b1-4)GlcNAc(b1-4)[Fuc(a1-6)]GlcNAc
Summary of the method: as §1

[34] = target: Neu5Ac(a2-6)Gal(b1-4)GlcNAc(b1-3)Gal(b1-3)GlcNAc
Summary of the method: as §1

[35] = target: Neu5Ac(a2-6)Gal(b1-4)GlcNAc(b1-3)Gal(b1-4)GlcNAc(b1-3)Gal(b1-4)GlcNAc(b1-2)Man(a1-3)[Neu5Ac(a2-6)Gal(b1-4)GlcNAc(b1-3)Gal(b1-4)GlcNAc(b1-3)Gal(b1-4)GlcNAc(b1-2)Man(a1-6)]GalNAc
Summary of the method: as §1

[36] = target: Neu5Ac(a2-6)Gal(b1-4)GlcNAc(b1-3)Gal(b1-4)GlcNAc(b1-3)GalNAc
Summary of the method: as §1

[37] = target: Neu5Ac(a2-6)Gal(b1-4)GlcNAc(b1-3)[Neu5Ac(a2-6)Gal(b1-4)GlcNAc(b1-6)]GalNAc
Summary of the method: as §1

[38] = target: Neu5Ac(a2-8)Neu5Ac(a2-8)Neu5Ac(a2-3)[GalNAc(b1-4)]Gal(b1-4)Glc
Summary of the method: as §1

[39] = target: Neu5Gc(b2-6)Gal(b1-4)GlcNAc
Summary of the method: as §1

B1: ERGIC1-EDTA (Homo sapiens), Q969X5 (protein)
chain: MKFLVNVALVFMVVYISYIYAAAHMHHHHHHDYDIPTTENLYFQGSEVVNELYVDDPDKDSGGKIDVSLNISLPNLHCELVGLDIQDEMGRHEVGHIDNSMKIPLNNGAGCRFEGQFSINKVPGNFHVSTHSATAQPQNPDMTHVIHKLSFGDTLQVQNIHGAFNALGGADRLTSNPLASHDYILKIVPTVYEDKSGKQRYSYQYTVANKEYVAYSHTGRIIPAIWFRYDLSPITVKYTE
- glycan array binding signal (z-score) (Fuc(a1-2)Gal(b1-4)Glc): -1.4
- glycan array binding signal (z-score) [1]: 2.88
- glycan array binding signal (z-score) [2]: 1.3
- glycan array binding signal (z-score) [3]: 1.07
- glycan array binding signal (z-score) [4]: -0.089
- glycan array binding signal (z-score) [5]: 0.546
- glycan array binding signal (z-score) [6]: 0.499
- glycan array binding signal (z-score) [7]: 2.25
- glycan array binding signal (z-score) [8]: 0.056
- glycan array binding signal (z-score) [9]: -0.034
- glycan array binding signal (z-score) [10]: 3.15
- glycan array binding signal (z-score) [11]: -0.044
- glycan array binding signal (z-score) (Gal(b1-4)Glc6S): -0.759
- glycan array binding signal (z-score) [12]: -1.26
- glycan array binding signal (z-score) [13]: 2.13
- glycan array binding signal (z-score) [14]: 2.23
- glycan array binding signal (z-score) [15]: -0.361
- glycan array binding signal (z-score) (Gal3S(b1-4)Glc6S): 0.151
- glycan array binding signal (z-score) (Gal3S(b1-4)GlcNAc): -0.117
- glycan array binding signal (z-score) (GalNAc(b1-4)Gal(b1-4)Glc): -0.531
- glycan array binding signal (z-score) [16]: 0.638
- glycan array binding signal (z-score) [17]: -0.295
- glycan array binding signal (z-score) [18]: 0.799
- glycan array binding signal (z-score) [19]: 2.52
- glycan array binding signal (z-score) [20]: -0.459
- glycan array binding signal (z-score) [21]: 2.1
- glycan array binding signal (z-score) [22]: 0.617
- glycan array binding signal (z-score) [23]: -0.63
- glycan array binding signal (z-score) [24]: -0.734
- glycan array binding signal (z-score) [25]: -0.406
- glycan array binding signal (z-score) [26]: -0.82
- glycan array binding signal (z-score) [27]: -0.285
- glycan array binding signal (z-score) [28]: 2.27
- glycan array binding signal (z-score) [29]: 3
- glycan array binding signal (z-score) [30]: 1.03
- glycan array binding signal (z-score) [31]: 1.69
- glycan array binding signal (z-score) [32]: -0.027
- glycan array binding signal (z-score) [33]: 2.07
- glycan array binding signal (z-score) [34]: 0.896
- glycan array binding signal (z-score) [35]: 2.02
- glycan array binding signal (z-score) [36]: 0.381
- glycan array binding signal (z-score) [37]: -1.06
- glycan array binding signal (z-score) [38]: 0.592
- glycan array binding signal (z-score) [39]: -0.624
